Compound activity from PubChem.
IP6K1 inhibitor: Primary qHTS assay for small molecule inhibitors of Inositol hexaphosphate kinase 1 (IP6K1) | IP6K1 kinase, ADP-Glo luminescence, 2 h; stronger effect = lower value | activity change, % (series mostly up to about 58 µM) | 0.81% of 140,000 active; in the data active means activity change below about -25%; further: on the % scale 0 is the no-effect control and ±100 the full control effect
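ADP-Glo luminescence measures ADP made by human IP6K1 during a 2 h RT reaction with ATP/IP6 (mix at 1.3 mM/130 uM); top library doses 57.5 and 19.1 uM final.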
SNCA expr inhib: Primary qHTS assay for inhibitors of alpha-synuclein gene (SNCA) expression. HEK-293 SNCA-luciferase knock-in, luminescence, 24 h. Potency, µM (highest dose often 57.2 µM), without a hit: at the highest dose activity change, negative = inhibition, actives largely listed as inhibitors. 0.17% of 140,000 active. AID 1671194, 2021;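 further: potency means the concentration at half of the fitted maximal effect; plate controls were DMSO cells for no effect and cell-free wells for full effect; nearly all actives have a fitted effect of over 45% in size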
HEK293 viab: GF-AFC viability counterscreen for inhibitors of alpha-synuclein gene (SNCA) expression. HEK-293-SNCA-luc viability, GF-AFC fluorescence, 24 h. Potency, µM (series often up to 57.1 µM), for inactives: at the highest dose activity change, negative = cytotoxicity, usual class: cytotoxic. 0.12% of 150,000 active. AID 1671193, 2021;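 further: potency means the concentration at half of the fitted maximal effect; 0% = DMSO-treated cells and -100% = medium-only wells without cells; nearly all actives have a fitted effect of over 30% in size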
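HEK-293-SNCA-luc cells (1500/well) plated 24 h, then exposed 24 h to a dilution series; GF-AFC added 30 min at 37C, fluorescence 405/540 nm; normalised to medium-only and DMSO wells, Hill fit.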
GPT2 inh: Primary qHTS assay for inhibitors of Glutamate pyruvate transaminase 2 (GPT2); Alanine aminotransferase 2 (Homo sapiens), Q8TD30; Recombinant GPT2, coupled pyruvate oxidase/HRP Amplex Red fluorescence; Potency, µM (top dose mostly 57.7 µM), inactives show at the top dose activity change, negative = inhibition, usual class: inhibitors; 0.25% of 100,000 active; further: potency means the concentration at half of the fitted maximal effect; on the % scale 0 is the no-effect control and ±100 the full control effect; nearly all actives have a fitted effect of over 60% in size
Target sequence (Q8TD30 whole entry, looked up): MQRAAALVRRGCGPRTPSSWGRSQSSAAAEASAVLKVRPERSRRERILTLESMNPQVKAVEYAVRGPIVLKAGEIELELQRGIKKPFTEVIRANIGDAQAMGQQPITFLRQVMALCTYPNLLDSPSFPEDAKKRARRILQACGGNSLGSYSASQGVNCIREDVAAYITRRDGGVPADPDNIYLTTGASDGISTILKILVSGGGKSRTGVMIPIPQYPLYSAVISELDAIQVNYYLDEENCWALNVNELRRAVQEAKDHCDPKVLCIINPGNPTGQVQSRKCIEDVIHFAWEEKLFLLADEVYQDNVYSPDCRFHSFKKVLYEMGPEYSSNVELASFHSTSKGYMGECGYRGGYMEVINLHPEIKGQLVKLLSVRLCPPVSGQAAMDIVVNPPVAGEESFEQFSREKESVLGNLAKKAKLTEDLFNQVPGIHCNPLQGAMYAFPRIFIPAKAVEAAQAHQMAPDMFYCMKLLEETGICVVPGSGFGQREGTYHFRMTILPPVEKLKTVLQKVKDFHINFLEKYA
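Recombinant GPT2 (10ng/uL) with 250uM a-KG and 2mM L-alanine, 30 min at room temperature, in HEPES pH 7.5 buffer. Pyruvate detected by pyruvate oxidase/HRP/Amplex Red fluorescence after 30 min in the dark; AOA (50uM) as positive control.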
IP6K1 inh cnf: Confirmatory qHTS assay for small molecule inhibitors of Inositol hexaphosphate kinase 1 (IP6K1); 13% of 1,200 active; AID 1645852, 2021; shares compounds with IP6K1 inhibitor; Potency, µM (doses to about 49 µM), without a hit: at the top dose activity change, negative = inhibition, most hits filed as inhibitors; recombinant IP6K1 kinase, ADP-Glo luminescence, 2 h; further: potency means the concentration at half of the fitted maximal effect; on the % scale 0 is the no-effect control and ±100 the full control effect; nearly all actives have a fitted effect of over 65% in size
GPT2 conf: Confirmatory qHTS assay for inhibitors of Glutamate pyruvate transaminase 2 (GPT2) | shares compounds with GPT2 inh | GPT2 enzyme, coupled Amplex Red pyruvate fluorescence | Potency, µM, actives largely listed as inhibitors | 90% of 95 active | AID 1671187, 2021
An asterisk follows results filed as active; i = inactive; ? = inconclusive; . = no result given; ! = a repeat was not active; [ ] = remark or other dose. Only some compounds are listed: those with a hit (about 1.1% of all), similar ones and a draw of the others. Unless noted, the call rests on the fitted dose curve; in most records, active means well fitted curve in the direction sought with a large enough effect; inconclusive means small, poorly fitted or top-dose-only effect, or another doubt; inactive means no such curve, though single readings can be large; an effect the other way counts as inactive or inconclusive.

SMILES	IP6K1 inhibitor	SNCA expr inhib	HEK293 viab	GPT2 inh	GPT2 conf	others
CCOc1cc(N2CCC(O)CC2)ccc1Nc1ncc2c(n1)N(C)c1ccccc1C(=O)N2C	.	104%	1%	12µM*	3.1*
Cn1ncc2c(C(=O)NCc3ccc(F)cc3)cc(-c3ccc(Cl)nc3)nc21	-1	10%	-17%	2%	.
Cc1cccc(NC(=O)c2oc3c(c2C)-c2[nH]ncc2CC3)c1C	-12	242%	1%	.	.
Cc1ccc2c(n1)sc1c(=O)n(-c3cccc(C(F)(F)F)c3)nnc12	-27*	21%	-4%	.	.	IP6K1 inh cnf=-17%
CC1=C(C(=O)Nc2ccccc2C)C(c2cccs2)n2nc(SCc3cc(C)ccc3C)nc2N1 (stereo not given)	0	-6%	7%	.	.
CCOCCNc1ncnc2c1CN(C1CCCCC1)C(=O)CN2C	-10	56%	-14%	?	.
COC1C(=O)N(c2cccc(F)c2)C12CCN(C(=O)c1cc3ccccc3[nH]1)CC2 (stereo not given)	-3	42%	-13%	i	.
Cc1cccc(Cn2c(-c3ccccc3)nc3ccccc32)c1	-19	9%	-1%	.	.
COc1ccccc1CN1CCNc2cnc(Nc3ccccc3)cc2C1	-19	-19%[87.6 µM]	-19%[87.6 µM]	?	4.4*
O=C(NCc1ccco1)c1ccc2c(c1)N(Cc1ccc(Cl)cc1)C(=O)c1ccccc1S2	-26*	-20%	-22%	.	.	IP6K1 inh cnf=?
Cc1[nH]c(C=C2C(=O)Nc3ccc(S(=O)(=O)N(C)c4cccc(Cl)c4)cc32)c(C)c1C(=O)N1CCN(C)CC1	.	-33%	?	i	.
COc1cccc(CN2CCNc3cnc(Nc4ccccc4)cc3C2)c1	-6	-16%[87.6 µM]	-3%[87.6 µM]	?	5*
COc1ccc(CC(=O)N2CCN(c3ccc4nnc(-c5ccccc5)n4n3)CC2)cc1	7	.	.	.	.
Cn1cc(CN2CCNc3cnc(Nc4ccccc4)cc3C2)cn1	.	.	.	.	2.8*
COc1cccc(-c2nn(-c3ccccc3)c(OC(C)=O)c2-c2ccc(NC(=O)c3ccco3)cc2)c1	-6	-12%	0%	?	7.7*
c1cncc(-c2ccnc(NCCCN3CCCc4ccccc43)n2)c1	3	-9%	6%	?	2.2*
CC(C)NC(=O)C1CCCN(Cc2cccc(-c3ccsc3)c2)C1 (stereo not given)	-10	.	.	.	.
CN(C)c1cccc(C(=O)N2CCNc3cnc(Nc4ccc(N5CCOCC5)cc4)nc3C2)c1	-2	5%	3%	2µM*	1.9*
CNC(=O)c1ccc2c(C(=Nc3cccc(CN(C)C)c3)c3ccccc3)c(O)[nH]c2c1	-5	?	?	?	.
COc1ccc(N2CC3(C2)CN(c2ccccc2)C(=O)O3)cc1OC	9	2%[87.6 µM]	-1%[87.6 µM]	?	?
Cn1nccc1OCc1cn2c(=O)n(C)cc(-c3ccc(F)cc3)c2n1	.	.	.	.	6.3*
Cc1cc(C)cc(-c2ccc(CN3CCCC3C(=O)NC(C)C)cc2)c1 (stereo not given)	-11	-11%	-13%	i	.
CCc1nn(CC(=O)N2CCN(c3cccc(Cl)c3)CC2)c(=O)c2cc3sccc3n12	-15	?	-2%	.	.
O=C1C(N2CCN(Cc3ccc[nH]3)CC2)CCN1Cc1ccccn1 (stereo not given)	8	12%	-2%	?	.	IP6K1 inh cnf=-6%
O=C(c1cnccn1)N1CCC2(CC1)CCC(O)(CN1CCc3ccccc31)CC2	-7	-25%	-8%	?	1.1*
SMILES	IP6K1 inhibitor	SNCA expr inhib	HEK293 viab	GPT2 inh	GPT2 conf	others
O=C1C(Cl)=C(NCCN2CCOCC2)C(=O)c2ncccc21	.	-28%	?	1.4µM*	1.5*
Cc1nn(-c2ccccc2)c2c1C(C)N(C1CN(C(=O)c3ccc(Cl)nc3)C1)C2=O (stereo not given)	1	.	.	.	.
Cc1nn2c(c1-c1ccccc1Oc1ccccc1)N(Cc1ccc(C(=O)O)cc1)CCC2	5	?	?	4%[88.5 µM]	.
CNC(=O)c1ccccc1Nc1nc(Nc2ccc(N3CCNCC3)cc2)ncc1Cl	-20	.	-39%	-3%	.
CN(c1ccccc1)c1cc(=O)c2ccnc(-c3cncnc3)c2o1	-26*	-28%[87.6 µM]	9%[87.6 µM]	?	.	IP6K1 inh cnf=8%
Cc1nn(-c2ccccc2)c2c1C(C)N(CC1CN(C(=O)c3ccccc3)C1)C2=O (stereo not given)	8	.	.	.	.
O=C(CCC[C@H]1NC[C@@H]2C[C@H]1CN(Cc1ccccc1)C2)Nc1ccc(N2CCOCC2)cc1	-22	9%	-6%	7.1µM*	4.9*
COc1ccc(OC)c(CN2CCNc3cnc(Nc4cccnc4)cc3C2)c1	13	-26%[87.6 µM]	6%[87.6 µM]	?	5.6*
COc1cc(-c2nc3c([nH]2)CCCNC3=O)ccc1O	15	-21%	-9%	?	6.1*
C=CC(=O)Nc1cccc(Nc2nc(Nc3ccc(NC4CN(CCF)C4)cc3OC)ncc2C(F)(F)F)c1	-6	.	4.7µM*	8.9µM*	3.1*
CN1CCCN(Cc2ccc3c(c2)OCO3)c2ccccc21	22	25%	-17%	?	3.1*
CCCCOC(=O)N1CCC2(CC1)[C@@H](C(=O)OCC)[C@@H](O)C(=O)N2Cc1ccccc1	-1	.	.	.	.
COCCNC(=O)c1cc(N2CCOCC2)cc2c1OCCN2C	.	.	.	.	1.6*
O=C(Nc1ccccc1F)N1CCCN(c2ccc3nnc(-c4ccccc4)n3n2)CC1	0	.	.	.	.
CC(=O)Nc1cccc(-c2nc(-c3c(C)noc3C)cc3cc(C)oc23)c1	-28*	28%[87.6 µM]	-9%[87.6 µM]	?	.	IP6K1 inh cnf=-29%
c1ccc(CN2CCNc3cc(Nc4ccc(N5CCOCC5)cc4)ncc3C2)cc1	0	9%[87.6 µM]	?	?	4.4*
CC(=O)c1ccc(N2CCN(c3ccc(NC(=O)c4ccc(F)cc4)cc3C(=O)O)CC2)cc1	0	8%	5%	.	.
COc1ccc(CC(=O)NC2CCN(C(=O)c3ccc(-c4cccc(OC)c4)cc3)CC2)cc1	1	4%	3%[12.5 µM]	i	.
Cc1ccc(NC(=O)CCNc2c(C)nc3cnccn23)c(F)c1	15	-12%	13%	?	6.9*
CC(C)[C@]1(O)CN(C(=O)Cn2[nH]c3ccccc3c2=O)C[C@H]1C	-2	0%	-1%	?	4.3*
Cc1ccc(C2Cn3nnc(C(=O)N4CCC(C(=O)NC5CCC(C)CC5)CC4)c3CO2)cc1 (stereo not given)	-30*	5%	0%	i	.	IP6K1 inh cnf=-10%
O=C(Nc1ccc(Oc2ccccc2)cc1)O[C@@H]1CO[C@H]2[C@@H]1OC[C@@H]2NS(=O)(=O)c1ccc2ccccc2c1	9	-26%	-23%	-23%	.
COc1cccc(-c2ccc(C(=O)NCCNC(=O)c3ccc4c(c3)OCO4)cc2)c1	5	.	.	.	.
